Legend:
Conditions in all cases: concentration: 1 μM,replicates: in singlicate; n = 1
DYRK1B = test system: DYRK1B
DYRK2 = test system: DYRK2
EGFR = test system: EGFR
EIF2AK1 = test system: EIF2AK1
EPHA1 = test system: EPHA1
EPHA2 = test system: EPHA2
EPHA3 = test system: EPHA3
EPHA4 = test system: EPHA4
EPHA5 = test system: EPHA5
EPHA6 = test system: EPHA6
EPHA7 = test system: EPHA7
EPHA8 = test system: EPHA8
EPHB1 = test system: EPHB1
EPHB2 = test system: EPHB2
EPHB3 = test system: EPHB3
EPHB4 = test system: EPHB4
EPHB6 = test system: EPHB6
ERBB2 = test system: ERBB2
ERBB3 = test system: ERBB3
ERBB4 = test system: ERBB4
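Also: KINOMEscan kinase panel screen.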

Row | SMILES | %Inh (DYRK1B) [%] | %Inh (DYRK2) [%] | %Inh (EGFR) [%] | %Inh (EIF2AK1) [%] | %Inh (EPHA1) [%] | %Inh (EPHA2) [%] | %Inh (EPHA3) [%] | %Inh (EPHA4) [%] | %Inh (EPHA5) [%] | %Inh (EPHA6) [%] | %Inh (EPHA7) [%] | %Inh (EPHA8) [%] | %Inh (EPHB1) [%] | %Inh (EPHB2) [%] | %Inh (EPHB3) [%] | %Inh (EPHB4) [%] | %Inh (EPHB6) [%] | %Inh (ERBB2) [%] | %Inh (ERBB3) [%] | %Inh (ERBB4) [%]
1 | O=C1NCCc2[nH]c(-c3ccncc3)cc21 | 97.6 | 97.1 | 0 | 0 | 2 | 0 | 0 | 30 | 31 | 41 | 0 | 0 | 0 | 12 | 44 | 17 | 8 | 0 | 21 | 0
2 | C[C@@H]1CCN(C(=O)N2CCCC2)C[C@@H]1N(C)c1ncnc2[nH]ccc12 | 0 | 0 | 0 | 23 | 1 | 0 | 0 | 16 | 8 | 20 | 0 | 0 | 0 | 5 | 26 | 0 | 34 | 10 | 0 | 7
3 | O=c1[nH]cc(-c2ccc(O)cc2)c2sc(-c3ccncc3)cc12 [GSK1033723] | 84 | 87 | 32 | 12 | 8 | 10 | 0 | 10 | 0 | 6 | 0 | 2 | 0 | 26 | 15 | 13 | 0 | 28 | 0 | 2
4 | Cc1ccc(CC(=O)N2CCc3cc(-c4cn(C)c5ncnc(N)c45)ccc32)cc1 [GSK2634758] | 0 | 7 | 27 | 46 | 0 | 2 | 0 | 0 | 0 | 0 | 4 | 13 | 7 | 0 | 0 | 10 | 53 | 0 | 10 | 18
5 | Cl.Cl.NC[C@H](CC1CCCCC1)NC(=O)c1ccc(-c2ccnc3[nH]ccc23)s1 [GSK1581428] | 27 | 80 | 28 | 0 | 7 | 0 | 17 | 5 | 0 | 27 | 14 | 36 | 6 | 0 | 15 | 14 | 12 | 22 | 0 | 0
